# Laboratory results as given in PubChem BioAssay.
# What was measured:
# [1] = test system: Human papillomavirus type 1a protein E7 (residues 44-93); experiment: small molecules binding HPV E7 44-93 – biochemical, small-molecule microarray, residues 44-93, 635 nm fluorescence, primary screen (AID 1108); conditions: fluorescence 635 nm, higher = more signal;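 note: E7 fragment applied at 1 µg/mL in TBST for 1 h at 4 C; score combines spot fluorescence with its signal to noise ratio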
# [2] = hepatitis C replication reporter changes, two-sided – Huh7 cells, luciferase reporter, HCV replication inhibitor project, primary screen (AID 1109); conditions: Huh7 HCV replicon luciferase reporter, 48 h; higher = more signal;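 note: huh7 hepatoma cells harbouring a luciferase neomycin HCV replicon reporter; luciferase luminescence as measure of HCV replicon replication; test concentration not given here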
# [3] = target: Left-right determination factor 2 (Homo sapiens) (UniProt O00292); experiment: small molecules binding LEFTY2 protein – biochemical, small-molecule microarray, 635 nm fluorescence scan, primary screen (AID 1110); conditions: higher = more signal
# Left-right determination factor 2 (Homo sapiens), sequence (O00292 whole entry, looked up): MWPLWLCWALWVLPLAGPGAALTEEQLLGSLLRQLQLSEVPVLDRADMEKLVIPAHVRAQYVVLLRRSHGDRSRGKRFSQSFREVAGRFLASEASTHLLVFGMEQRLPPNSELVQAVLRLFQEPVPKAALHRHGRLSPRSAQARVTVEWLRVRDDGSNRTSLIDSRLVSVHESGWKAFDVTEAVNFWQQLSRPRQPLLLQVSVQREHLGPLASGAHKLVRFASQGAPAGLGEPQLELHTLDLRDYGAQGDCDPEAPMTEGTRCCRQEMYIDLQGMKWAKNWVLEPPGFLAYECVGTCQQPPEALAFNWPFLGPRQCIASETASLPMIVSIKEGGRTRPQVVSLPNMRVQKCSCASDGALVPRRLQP
# [4] = target: Calmodulin-1 (Homo sapiens) (UniProt P0DP23); experiment: small molecules binding calmodulin-1 with EGTA – biochemical, small-molecule microarray, Cy5-labelled CALM1, profiling panel (AID 1111); conditions: Cy5-CALM1 binding fluorescence, higher = more signal;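 note: labelled calmodulin applied in Tris saline Tween buffer holding calcium plus EGTA and DTT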
# [5] = target: Calmodulin-1 (Homo sapiens) (UniProt P0DP23); experiment: small molecules binding Ca-loaded calmodulin-1 – biochemical, small-molecule microarray, Cy5-labelled CALM1, plus calcium, artefact control for SMM control-protein annotation, profiling panel (AID 1112); conditions: Cy5-CALM1 binding fluorescence, higher = more signal;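 note: score merges spot fluorescence with signal to noise from triplicate slides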
# [6] = probe aWnt5a binding to arrayed compounds – biochemical, biotinylated probe, 635/667 nm fluorescence, primary screen (AID 1113); conditions: small-molecule microarray, higher = more signal;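 note: score merges 667 nm fluorescence intensity with signal-to-noise per printed feature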
# [7] = probe aShh binding to arrayed compounds – biochemical, biotinylated probe, 635/667 nm fluorescence, primary screen (AID 1114); conditions: small-molecule microarray, higher = more signal;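 note: probe is biotin-labelled aShh protein from a stem cell growth factor screen; measures binding of labelled protein to compounds printed on the slide; score merges feature fluorescence at 667 nm with signal-to-noise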
# [8] = probe aNog binding to arrayed compounds – biochemical, biotinylated probe, 635/667 nm fluorescence, primary screen (AID 1115); conditions: small-molecule microarray, higher = more signal;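 note: probe is biotinylated aNog protein used at 0.15 µg/mL for 1 h at 4 C; z-score combines 667 nm fluorescence of each spot with its signal to noise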
# [9] = target: Torsin-1A-interacting protein 1 (Homo sapiens) (UniProt Q5JTV8); experiment: compound microarray binding of lysate hLAP1 – cell lysate, small-molecule microarray, COS7 lysate, 635/667 nm fluorescence, primary screen (AID 1116); conditions: 635 nm fluorescence, higher = more signal
# Torsin-1A-interacting protein 1 (Homo sapiens), sequence (Q5JTV8 whole entry, looked up): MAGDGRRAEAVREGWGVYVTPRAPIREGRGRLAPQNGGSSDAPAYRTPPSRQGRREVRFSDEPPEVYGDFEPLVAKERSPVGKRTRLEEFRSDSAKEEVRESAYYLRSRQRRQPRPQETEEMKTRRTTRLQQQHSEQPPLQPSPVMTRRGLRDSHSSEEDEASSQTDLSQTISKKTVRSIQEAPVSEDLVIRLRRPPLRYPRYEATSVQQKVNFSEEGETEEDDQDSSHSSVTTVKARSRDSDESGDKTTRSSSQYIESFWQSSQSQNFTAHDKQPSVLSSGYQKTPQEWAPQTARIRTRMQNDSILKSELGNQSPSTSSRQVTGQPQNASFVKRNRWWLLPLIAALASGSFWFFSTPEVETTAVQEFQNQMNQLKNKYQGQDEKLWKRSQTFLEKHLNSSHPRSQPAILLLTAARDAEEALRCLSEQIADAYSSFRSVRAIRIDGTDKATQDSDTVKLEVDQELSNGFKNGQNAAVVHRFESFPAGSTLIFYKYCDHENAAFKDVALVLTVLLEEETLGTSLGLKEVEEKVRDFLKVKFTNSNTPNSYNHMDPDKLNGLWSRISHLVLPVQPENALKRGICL
# [10] = target: Alpha-bungarotoxin (Bungarus multicinctus) (UniProt P60615); experiment: compounds binding labelled alpha-BTX control protein – biochemical, small-molecule microarray, Alexa647 label, 635/667 nm fluorescence, artefact control for SMM control protein annotation, profiling panel (AID 1117); conditions: alpha-BTX-A647 binding fluorescence, higher = more signal
# Alpha-bungarotoxin (Bungarus multicinctus), sequence (P60615 whole entry, looked up): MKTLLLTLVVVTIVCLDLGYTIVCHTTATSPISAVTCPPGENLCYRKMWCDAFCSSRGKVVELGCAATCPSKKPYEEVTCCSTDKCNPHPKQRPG
Structure (SMILES),composite z-score [1],z-score [2],composite z-score [3],composite z-score [4],composite z-score [5],composite z-score [6],composite z-score [7],composite z-score [8],composite z-score [9],composite z-score [10]
COCCOC(=O)N1C(=O)[C@@]2(c3ccccc31)[C@H](C(=O)N1CCCCCCC1)[C@H]1C(=O)O[C@H](c3ccccc3)[C@H](c3ccccc3)N1[C@@H]2c1ccc(OCCO)cc1,1.63,-2.07,1.91,3.2,1.76,1.65,3.65,3.67,5.73,4.02
CC(C)Cc1ccc(CN2CC[C@@H](N)C2)cc1,-2.06,-4.41,-0.669,-0.387,0.36,-0.274,-0.147,0.023,-1.24,-0.118
COCC(=C=CC[C@H](O)c1cccc(OCCO)c1)CCO,1.02,-0.119,0.0075,-0.488,-0.487,-0.127,-0.156,0.0395,-0.0815,-0.113
CS(=O)(=O)CCOC(=O)C1=CC(CCCO)=CC(C2CC2)N(Cc2cc3c(cc2Br)OCO3)C=C1C(=O)OCCS(C)(=O)=O (stereo not given),1.07,-1.2,-0.0224,0.331,-0.0113,-0.0192,-0.0035,0.357,1.11,0.598
COC(=O)[C@H](Cc1ccccc1)N[C@H](/C=C/C1CC1)[C@@H](O)Cc1ccccc1,-0.636,-1.02,-0.276,-0.595,-1.08,-0.237,0.14,-0.34,0.627,-0.696
COCCOC(=O)N1C(=O)[C@@]2(c3cc(C#CC4=CCCCC4)ccc31)[C@H](C(N)=O)[C@H]1C(=O)O[C@H](c3ccccc3)[C@H](c3ccccc3)N1[C@@H]2c1ccc(O)cc1,1.13,-1.76,0.959,1.16,-0.308,-0.107,-0.0362,-0.0956,0.923,1.51
CCOC(=O)C1=CC[C@H]2C(=O)N(c3ccccc3)C(=O)[C@@H]12,1.51,-1.36,0.791,0.802,-0.513,0.027,-0.0793,1.15,1.14,0.203
C[N+](C)(C)CCCCCCNC(=O)[C@H]1C[C@H]2C(=O)N[C@@H](Cc3ccccc3)C(=O)N2[C@H]1c1cccc(OCCO)c1,0.658,0.487,0.642,-0.96,-1.03,-0.184,-0.243,-0.234,0.944,-0.049
C[N+](C)(C)CCCC[C@@H]1NC(=O)[C@@H]2C[C@H](C(=O)NCCCCCN)[C@H](c3ccc(O)cc3)N2C1=O,1.34,0.0633,1.24,2.08,1.12,0.0775,-0.167,1.57,1.29,2.13
C=C(CCCC)/C(=C/C[C@@H](OC(C)=O)c1cccc(OCCO)c1)c1cnc2ccccc2c1,0.571,-1.32,0.257,-0.18,-0.387,-0.124,-0.0709,0.123,0.314,1.07
OCCCC1=CC(C2CC2)N(Cc2cccc(OC(F)(F)F)c2)CC1 (stereo not given),-0.928,-1.32,-0.119,-0.968,0.115,-0.178,-0.321,-0.641,1,-0.478
Cc1ccc(/C=C/C=O)cc1,0.134,0.626,-0.419,0.619,-0.524,-0.213,-0.0146,-0.299,-0.0785,0.185
COCCOC(=O)N1C(=O)[C@@]2(c3cc(C#CC4(O)CCCCCC4)ccc31)[C@H](C(=O)Nc1nc3ccccc3s1)[C@H]1C(=O)O[C@H](c3ccccc3)[C@H](c3ccccc3)N1[C@@H]2c1ccccc1OCCO,-0.441,-1.66,0.555,1.71,0.926,-0.0165,0.321,0.546,0.547,2.37
O=C1N(CCS(=O)(=O)c2ccccc2)c2ccccc2[C@@H]2OC(c3ccc(OCCCO)cc3)=N[C@]12Cc1ccccc1,1.34,-1.94,0.248,0.835,-0.387,-0.124,-0.24,-0.12,0.309,1.32
CC(C)OC(=O)C=C1C[C@@H](c2cccc(Cl)c2)O[C@@H](c2cccc(Cl)c2)O1,0.597,-0.825,-0.869,1.39,1.05,-0.0735,-0.0035,-0.43,1.58,0.381
CC(=CC1CCCCC1)[C@@H](NC(=O)c1cccnc1)c1ccc(-c2ccccc2)cc1,0.0493,-2.14,-0.405,0.139,0.735,-0.13,-0.0403,0.747,-0.217,-0.124
COCCCNC(=O)[C@@]1(Cc2ccccc2CN=[N+]=[N-])N=C(c2ccc(OCCCO)cc2)O[C@H]1c1ccccc1CN=[N+]=[N-],1.37,-3.39,-0.443,1.36,0.875,0.173,0.311,-0.69,0.852,1.84
Cc1c(NC(=O)/C(C#N)=C/c2cccc([N+](=O)[O-])c2)c(=O)n(-c2ccccc2)n1C,0.785,-1.44,0.285,0.619,-0.249,-0.0819,-0.0793,-0.346,0.38,0.0071
COc1cc2c(cc1O)C=[N+](Cc1cc3c(cc1Br)OCO3)CC2,-0.411,-0.537,-0.678,-1.01,-0.0978,-0.16,-0.16,-0.492,-0.479,-2.64

Structure (SMILES),composite z-score [1],z-score [2],composite z-score [3],composite z-score [4],composite z-score [5],composite z-score [6],composite z-score [7],composite z-score [8],composite z-score [9],composite z-score [10]
C=C(CCCC)C(=O)CC[C@H](OC(=O)c1cccnc1)c1ccc(OCCO)cc1,-0.574,-3.61,-0.327,-0.556,-0.736,-0.0455,0.296,0.406,0.656,0.551
O=C(O)[C@H]1C[C@H]2C(=O)N3CCC[C@H]3C(=O)N2[C@H]1c1ccc(O)cc1,-0.124,0.253,-2.21,-0.342,0.123,-0.202,-0.348,-0.216,0.319,-1.55
CCCNC(=O)[C@@H]1c2ccccc2C(=O)N(Cc2ccccc2OC)[C@H]1c1ccc(CO)cc1,1.46,-1.12,0.146,1.07,0.485,-0.0512,-0.173,0.57,0.239,1.25
O=C1OCCC=C[C@H]2OC34C=CCN(c5ccc(Cl)cc5)C(=O)[C@H]3N(CCCO)C(=O)[C@@H]4C12 (stereo not given in full),-0.726,-1.04,-0.131,0.0745,0.168,-0.182,-0.186,0,-0.421,0.275
CCOC(=O)C[C@H]1[C@H](OC(=O)c2ccc(C(=O)c3ccccc3)cc2)[C@@H](NC(=O)c2ccccc2)c2cc(OCCCO)ccc2N1C(=O)c1ccccc1,1.09,-1.33,0.224,0.461,0.168,0.0102,-0.0769,-0.234,0.63,0.872
CC1CC/C=C\[C@H]2OC34C=CCN(Cn5nnc6ccccc65)C(=O)[C@H]3N(CCCCCO)C(=O)[C@@H]4C2C(=O)O1 (stereo not given in full),-1.05,0.814,-1.54,-0.881,0.0455,-0.197,-0.283,0.558,-0.722,-1.3
CCCCN1CC=CC23O[C@@H]4/C=C\CCCOC(=O)C4[C@H]2C(=O)N(CCCO)[C@@H]3C1=O (stereo not given in full),0.498,-0.381,-1.08,-0.692,-0.298,-0.124,-0.0211,0.13,2.1,-0.803
COC(=O)[C@@]1(Cc2ccc(OC)cc2)[C@H]2c3cc(C(=O)N4CCCC4)n(CCCNc4ncc(C(F)(F)F)cc4Cl)c3C[C@H]2CN1C(=O)c1ccccc1,0.958,-2.32,0.0792,1.33,0.74,0.901,0.76,-0.447,-0.0323,0.884
O=C(NC1CC1)[C@@H]1c2ccccc2C(=O)N(Cc2cc(F)cc(C(F)(F)F)c2)[C@H]1c1ccc(CO)cc1,0.558,-0.509,-1.05,-0.768,-0.628,-0.161,-0.0709,0.0308,0.0706,-0.405
NC(=O)NCC#Cc1ccc2c(c1)[C@]1(C(=O)N2)[C@H](C(=O)O)[C@H]2C(=O)O[C@H](c3ccccc3)[C@H](c3ccccc3)N2[C@@H]1c1ccc(O)cc1,0.443,-0.539,-0.317,1.6,0.717,0.216,0.346,1.61,0.412,1.5
C=C(C)[C@@H]1CC=C(C(O)C2C=CC3C(=O)NC(=O)C3N2Nc2ccc(Cl)cc2Cl)CC1 (stereo not given in full),0.762,-0.537,0.216,2.19,1.21,0.0328,-0.0271,1.61,0.584,2.26
COc1cc2c(cc1O)C(c1cccs1)N(Cc1ccc([N+](=O)[O-])o1)CC2 (stereo not given),0.665,-0.213,-0.333,1.5,0.33,-0.0303,0.155,1.19,-0.194,0.766
CC(C)[C@@H](C(=O)O)n1cc(C2(O)CCCCC2)nn1,0.875,-0.465,0.21,0.539,0.0141,-0.201,-0.0738,-0.0809,0.563,0.184
C=CCNC(=O)[C@H]1[C@@H]2C(=O)O[C@@H](c3ccccc3)[C@@H](c3ccccc3)N2[C@@H](c2ccc(OCCO)cc2)[C@]12C(=O)Nc1ccc(C#CCC(C(=O)OC)C(=O)OC)cc12,0.694,-2.22,1.37,0.832,0.478,0.0805,-0.254,-0.126,0.357,1.34
CN(C)CCCCNC(=O)[C@@H]1C[C@@H]2C(=O)N[C@@H](CCCCN)C(=O)N2[C@@H]1c1ccc(O)cc1,0.0215,-1.04,0.886,1.53,-0.288,0.0725,0.213,0.654,0.677,1.36
[N-]=[N+]=Nc1ccccc1C[C@@]1(C(=O)N2CCCCC2)N=C(c2ccc(OCCCO)cc2)O[C@@H]1c1ccccc1,-0.108,-1.2,0.0334,1.83,0.914,-0.0459,-0.0904,1.79,1.52,1.07
C=C(CCCC)/C(=C/C[C@H](OC(C)=O)c1ccc(OCCO)cc1)c1cnc2ccccc2c1,1.43,-2.43,0.52,-0.185,-0.378,-0.101,-0.0035,-0.483,0.491,1.85
Cc1ccc(S[C@]2(C(=O)O)CC(=O)N(C(C)C)[C@@H]2c2ccc(CO)cc2)cc1,0.253,-0.625,-0.193,-0.0058,-0.529,-0.12,0.216,-0.294,1.42,0.644
